Results on 36 molecules are retold here after PubChem BioAssay (NCATS).

Each structure is given as a SMILES string. Several values for one entry are separate records, joined by “and”; a condition that tells them apart may be missing. Identical values can stand only once. Inconclusive results are not listed. Values without a mark were called inactive. Activity calls are given as the source filed them. The call rests on the fitted dose curve; in most records, active means well fitted inhibition curve with a large enough effect; inconclusive means small, poorly fitted or top-dose-only effect; inactive means flat fitted curve, though single readings scatter.
On the % scale 0 is the no-effect control and ±100 the full control effect.

The test system of this assay is KB-3-1. The experiment in a line: Cytotoxic Profiling of Annotated Libraries Using Quantitative High-Throughput Screening (AID 1296008). Further: nearly all actives have a fitted effect of over 60% in size. The settings on record: Five cell lines viability, CellTiter-Glo ATP luminescence, 48-72 h; max response: hits give low values. The source says: Cell-based phenotypic screening is a commonly used approach to discover biological pathways, novel drug targets, chemical probes and high-quality hit-to-lead molecules. Many hits identified from high-throughput screening campaign are ruled out through a series of follow-up potency, selectivity/specificity, and cytotoxicity assays. Prioritization of molecules with little or no cytotoxicity for a more in-depth downstream evaluation influence the future direction of projects, so cytotoxicity profiling of the screening libraries at early stage is essential for increasing the likelihood of candidate success. […] For the annotated library, we also examined the primary targets and mechanistic pathways regularly associated with cell death. To our knowledge, this is the first study to use high-throughput screening to profile large libraries for cytotoxicity assessment in both normal and cancer cell lines. In summary, the results generated here constitutes a valuable resource for the scientific community and provides insight on identifying cytotoxic compounds with particular mechanisms of action, and prioritizing compounds with suitable cytotoxicity profile for further evaluation.
A pintool (Kalypsys) was used to transfer 23 nL of compound solution to the 1536-well assay plates. After 48 or 72 hr incubation at 37 degree Celsius, 5% CO2 and 95% humidity, 2.5 uL of CellTiter-Glo (Promega) was dispensed into each well using a dispenser (Aspect Automation, St. Paul, MN) with solenoid valves (Lee Valves, Westbrook CT). Plates were left at room temperature for 10 min before imaging the ATP-coupled luminescence using a ViewLux microplate imager (PerkinElmer, Waltham, MA).
As to `COc1ccc2cc1Oc1cc3c(cc1OC)CC[N+](C)(C)[C@H]3Cc1ccc(cc1)Oc1c(OC)c(OC)cc3c1[C@@H](C2)[N+](C)(C)CC3`, the max response is 0.968%.

As for `CC(=O)CCC(=O)O`, the max response is 2.58%.

In the case of `OCC(CO)N[C@H]1C[C@](O)(CO)[C@@H](O)[C@H](O)[C@H]1O`, the max response was -14.4%.

On to `O=Cc1ccccc1C=O`, for which the max response is -3.37%.

Regarding `CC(C)(C(=O)O)c1ccc(C(O)CCCN2CCC(C(O)(c3ccccc3)c3ccccc3)CC2)cc1` (stereo not given), the max response is -2.58% and -5.29%.

Turning to `CCCCN(CCCC)CCCOC(=O)c1ccc(N)cc1`, the max response was -15.2%.

In the case of `O=C1O[C@H]([C@@H](O)CO)C(O)=C1O`, the max response was -6.89% and 6.42%.

On to `Nc1nc2c(ncn2CCC(CO)CO)c(=O)[nH]1`, for which the max response was 13.5% and 1.71%.

As for `O=C1N=C(O)CN1/N=C/c1ccc(-c2ccc([N+](=O)[O-])cc2)o1`, the max response is 4.36%.

On to `NCCNCCNCCN`, for which the max response is -5.28%.

As to `CC(C)c1c(C(=O)Nc2ccccc2)c(-c2ccccc2)c(-c2ccc(F)cc2)n1CC[C@@H](O)C[C@@H](O)CC(=O)O`, the max response was -3.5%.

As to `CC12CCC(CC1)C(C)(C)O2`, the max response was -7.48%.

As for `CC1=C(C/C=C(\C)CCC[C@H](C)CCC[C@H](C)CCCC(C)C)C(=O)c2ccccc2C1=O`, the max response is -12.7%.

For the molecule `O=c1[nH]cnc2c1ncn2[C@@H]1O[C@H](CO)[C@@H](O)[C@H]1O`, the call was inactive and the max response was 7.98%.

As for `Nc1ccc(S(=O)(=O)Nc2nccs2)cc1`, the molecule was classed as inactive and the max response is -16.1%.

As to `CCCn1cnc2c1c(=O)n(CCCCC(C)=O)c(=O)n2C`, the max response was 4.64%.

On to `Cc1cccc(C)c1NC(=O)CN(CC(=O)O)CC(=O)O`, for which the max response was 2.9%.

With `CC1(C)S[C@@H]2[C@H](NC(=O)Cc3ccccc3)C(=O)N2[C@H]1C(=O)O` (tested in a mixture with another compound), the max response was 9.18%.

Turning to `C=Cc1c(C)c2cc3[nH]c(cc4nc(cc5nc(cc1[nH]2)C(C)=C5CCC(=O)O)C(CCC(=O)O)=C4C)c(C)c3C=C`, the max response was -3.43%.

For `Oc1cccc(O)c1`, the max response was -21.4%.

As for `OCCN1CCN(CCCN2c3ccccc3Sc3ccc(Cl)cc32)CC1`, the max response was -16%.

`CN1[C@@H]2CC[C@H]1CC(OC(=O)C(O)c1ccccc1)C2` (stereo not given in full): the max response was 3.38% and -1.31% and -10.9%.

For the molecule `CC(O)CN(CCN(CC(C)O)CC(C)O)CC(C)O` (stereo not given), the max response was -16.3%.

For `CCCCN1CCCC[C@H]1C(=O)Nc1c(C)cccc1C`, the max response is 2.43% and the molecule was called inactive.

In the case of `CCN(CC)CCNC(=O)c1cc(Cl)c(N)cc1OC`, the outcome was inactive and the max response was 7.45%.

As to `Cn1cc[nH]c1=S`, the max response is 10.2%.

`CC1(C)[C@@H]2CC[C@@]1(C)C(=O)C2`: the max response is -13.1%.

On to `Cc1cc(O)cc2c1O[C@](C)(CCC[C@H](C)CCC[C@H](C)CCCC(C)C)CC2`, for which the max response is -4.01% and 1.69%.

Take `Cc1c(Cl)cccc1Nc1ccccc1C(=O)O`: the max response was -2.57%.

As to `NC(=O)NNc1ccccc1`, the max response is 13.6% and -2.9%.

For `COc1ccccc1O`, the max response is -18.3% and -7.82%.

Regarding `CSc1ccc2c(c1)C(N1CCN(C)CC1)Cc1ccccc1S2` (stereo not given), the max response is 0.66%.

Regarding `CCCCOC(=O)c1ccc(O)cc1`, the max response is 0.659%.

With `COCCOC(=O)C1=C(C)NC(C)=C(C(=O)OC/C=C/c2ccccc2)C1c1cccc([N+](=O)[O-])c1` (stereo not given), the max response is 22.9%.

On to `CN1CCOC(c2ccccc2)c2ccccc2C1` (stereo not given), for which the max response was -9.99% and 4.82%.

For `Nc1cc(=O)[nH]c(N)n1`, the max response was -2.08%.
